The supplement of paper PMC10338343
± gives the standard deviation.

System: MILI (PIWIL2) piRISC loaded with L1MC piRNA (26 nt)
Test: pre-steady-state target cleavage rate (min^-1); guide: L1MC piRNA 5'p-UAACUAAAUACUAUGCAAGCUGUAGG; MIWI and MILI are mouse PIWI proteins and EfPiwi is from a freshwater sponge; tags in brackets are library labels; higher = faster piRNA-guided slicing of the target
Outline: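 The pre-steady-state cleavage rate came from a burst-and-steady-state fit to pooled data from three Cleave-'n-Seq trials, in which uncleaved targets were sequenced and normalised to depth and to weakly complementary targets. Each reaction held 0.1 nM transcribed, DNA-blocked target RNA library and 1 nM active affinity-purified piRISC carrying one synthetic guide, with or without 500 nM GTSF1 partner protein, in HEPES–potassium acetate buffer at 33 °C for 0–8 or 0–960 min. k3 was capped at 0.0001 min^-1.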

[1] = auxiliary factor: 500 nM mouse GTSF1
[2] = auxiliary factor: none (no GTSF1)

In the case of UCCUGGUAGUGCUUGCAUAGUAUUUUCAAA, the “pre-steady-state target cleavage rate” value [1] is reported as 0.00481 ± 0.0037.
For UCCUGGAUGUGCUUGCAUUGUAUUUAGAAA, the “pre-steady-state target cleavage rate” value [1] was 0.0114 ± 0.0047.
With UCCUGGAUGUGCUUGCAUAGUUAAUAGUUA the “pre-steady-state target cleavage rate” value [1] was 0.00482 ± 0.0042.
UCCUGGAUGUGCUUGCAUAGUAUUUACAUA was tested, and the “pre-steady-state target cleavage rate” value [1] was 0.0112 ± 0.0044.
With UCCUGGAACUCCUUGCAUAGUAUUUUCAAA the “pre-steady-state target cleavage rate” value [1] was 0.0315 ± 0.0074.
With UCCUGGAUGUCCUUGCAUAGCAUUUAGUUA the “pre-steady-state target cleavage rate” value [1] was 0.0257 ± 0.0079.
UCCUGGAUCAGCUUGGAUAGUAUUUAGAUA was tested, and the “pre-steady-state target cleavage rate” value [1] was 0.0949 ± 0.016.
For UCCUGGAUGUCGAACGUAUCUAUUAAGUUA, the “pre-steady-state target cleavage rate” value [2] was under 0.0001.
With UCCUGGUACAGCUUGCAUAGUAUUAUCAAA the “pre-steady-state target cleavage rate” value [1] was 0.0127 ± 0.0058.
In the case of UCCUGGUACAGCUUGCAUAGGAUUUAGUUA, the “pre-steady-state target cleavage rate” value [1] is reported as 0.00737 ± 0.0052.
UCCUCCUACAGCUUGCAUUCUAUUUAGUAA was tested, and the “pre-steady-state target cleavage rate” value [1] was 0.0535 ± 0.017.
UCCUGGAUGACCUUGCAUAGUAUUUAGUAA was tested, and the “pre-steady-state target cleavage rate” value [1] was 0.152 ± 0.019.
With UCCUGGAUCUGCUUGCAUAGUAUUUUCAAA the “pre-steady-state target cleavage rate” value [1] was 0.0366 ± 0.0094.
For UCCUGCUAGUCCUUGCAUAGUAUUUACAAA, the “pre-steady-state target cleavage rate” value [1] was 0.0056 ± 0.004.
For UCCUGGUUCAGCUUGCAUAGUAUUUUCAAA, the “pre-steady-state target cleavage rate” value [1] was 0.0427 ± 0.016.
“UCCUGGAUGUCGAACCAUAGUAUUUUCAAA [g6:g15:cont:t1A]” was tested, and the “pre-steady-state target cleavage rate” value [2] was under 0.0001.
UCCUGGAUGUCGAUGCAUUGUAAUUAGUUA was tested, and the “pre-steady-state target cleavage rate” value [2] was under 0.0001.
In the case of UCCUGGAACAGCUUGCAUAGUAUAAUGUAA, the “pre-steady-state target cleavage rate” value [1] is reported as 0.014 ± 0.0065.
For UCCUGCUACAGCUACGAUAGUAUUUAGUAA, the “pre-steady-state target cleavage rate” value [1] was 0.185 ± 0.035.
In the case of UCCUGGUACAGCUUGCAUAGUAUAUAGAUA, the “pre-steady-state target cleavage rate” value [1] is reported as 0.014 ± 0.0071.
In the case of UCCUGGAUGUGCUUGCAUACUAAUUAGUUA, the “pre-steady-state target cleavage rate” value [1] is reported as 0.00944 ± 0.0038.
UCCUGGAUGAGCUUGCAUAGUUUUAAGUUA was tested, and the “pre-steady-state target cleavage rate” value [1] was 0.0195 ± 0.0084.
With UCCUGGAUCAGCUUGCAAUCUAUUUACAAA the “pre-steady-state target cleavage rate” value [2] was under 0.0001.
For UCCUGGUACAGCUUGGAUUGUAUUUAGUUA, the “pre-steady-state target cleavage rate” value [1] was 0.0395 ± 0.013.
UCCUGGAUCAGCUUGCUUAGAAUUUAGUUA was tested, and the “pre-steady-state target cleavage rate” value [1] was 0.0318 ± 0.0073.
For UCCUGGAUGUCGAACGUGAGUAUUUAGUUA, the “pre-steady-state target cleavage rate” value [2] was under 0.0001.
In the case of UCCUGGAUGUGCUAGCAUAGUAUUAAGUUA, the “pre-steady-state target cleavage rate” value [1] is reported as 0.0987 ± 0.014.
With UCCUGGAUCAGCUUGCUAAGUAUUUAGUAA the “pre-steady-state target cleavage rate” value [1] was 0.0344 ± 0.01.
In the case of UCCUGGUACAGCUUGCAAUGUAUUUACAAA, the “pre-steady-state target cleavage rate” value [1] is reported as 0.00784 ± 0.0049.
UCCUGGAUCAGCUUGCAUAGUAUUUAAUUA was tested, and the “pre-steady-state target cleavage rate” value [1] was 0.0429 ± 0.0097.
For UCCUGGAUGUGCUUGCAUAGUAUUUAGAUA, the “pre-steady-state target cleavage rate” value [1] was 0.0576 ± 0.014.
For UCCUGGAUGUCGUUGCAUAGAAUUUAGUUA, the “pre-steady-state target cleavage rate” value [1] was 0.00458 ± 0.0035.
For UCCUGGAUGUCGAAGCAUAGUAUUCAGUUA, the “pre-steady-state target cleavage rate” value [1] was 0.00908 ± 0.0042.
In the case of UCCUGGAUGUCGUUGCAUAGUAUCUAGUUA, the “pre-steady-state target cleavage rate” value [1] is reported as 0.11 ± 0.019.
UCCUGGAACAGCUUGCAUAGUAUUUAUUA was tested, and the “pre-steady-state target cleavage rate” value [1] was 0.046 ± 0.014.
In the case of UCCUGGUACAGCUUGCAUAGAAUUUAGUAA, the “pre-steady-state target cleavage rate” value [1] is reported as 0.0567 ± 0.024.
With UCCUGGAUGUCCUUGCAUAGUAUUUUCUAA the “pre-steady-state target cleavage rate” value [1] was 0.0134 ± 0.0068.
In the case of UCCUGGAUGUCGAUGCAUAGUUAAUAGUUA, the “pre-steady-state target cleavage rate” value [2] is reported as 0.00272 ± 0.0027.
In the case of UCCUGGAUCAGCUUGCAUAGUAAAUUCAAA, the “pre-steady-state target cleavage rate” value [1] is reported as 0.0136 ± 0.0055.
For UCCUGGAUGUGCUUGCAUAGUAUUUUGAUA, the “pre-steady-state target cleavage rate” value [1] was 0.0122 ± 0.0054.
For UCCUGGUACAGCUUGCAUACAUUUUAGUUA, the “pre-steady-state target cleavage rate” value [2] was 0.00408 ± 0.0037.
UCCUGGAACAGCUUGCAAUGUAUUUACAAA was tested, and the “pre-steady-state target cleavage rate” value [1] was 0.0552 ± 0.017.
With UCCUGGUAGUCCUUGCAUAGUAUUUUCAAA the “pre-steady-state target cleavage rate” value [1] was 0.0125 ± 0.0059.
For UCCUGGAACAGCAACCAUAGUAUUUAGAAA, the “pre-steady-state target cleavage rate” value [1] was 0.018 ± 0.0072.
UCCUGGAUGUCCUACCAUAGUAUUUAGUUA was tested, and the “pre-steady-state target cleavage rate” value [1] was 0.0632 ± 0.015.
For UCCUGGAUGUGCUACCAUAGUAUUUAGUAA, the “pre-steady-state target cleavage rate” value [1] was 0.0454 ± 0.011.
In the case of UCCUGGAUCUCCUUGCAUAGUAUUUACAAA, the “pre-steady-state target cleavage rate” value [1] is reported as 0.0872 ± 0.018.
For UCCUGGUACACGUUGCAUAGUAUUUAGUAA, the “pre-steady-state target cleavage rate” value [1] was 0.166 ± 0.038.
In the case of UCCUGGAUGUCGAAGCAUAGUAUUUCAGUUA, the “pre-steady-state target cleavage rate” value [1] is reported as 0.0176 ± 0.0068.
For UCCUGCUACAGCUUGCUAAGUAUUUAGUAA, the “pre-steady-state target cleavage rate” value [1] was 0.0923 ± 0.022.
For UCCUGGAUGAGCUUGCAUAGUAAAAAGUUA, the “pre-steady-state target cleavage rate” value [1] was 0.0673 ± 0.016.
With UCCUGGAACAGCUUGCAUAGUAUAAACAAA the “pre-steady-state target cleavage rate” value [1] was 0.0505 ± 0.015.
UCCUCCUACAGCAAGCAUAGUAUUUUCAAA was tested, and the “pre-steady-state target cleavage rate” value [1] was 0.111 ± 0.025.
With UCCUGGAUGUCCAUGCAUAGUAAUUAGUUA the “pre-steady-state target cleavage rate” value [1] was 0.0249 ± 0.0072.
For UCCUCCUACAGGUUGCAUAGUAUUUACUUA, the “pre-steady-state target cleavage rate” value [1] was 0.0691 ± 0.015.
UCCUGGAUGUCGAACGUAUGUAUUUACAAA was tested, and the “pre-steady-state target cleavage rate” value [2] was under 0.0001.
In the case of UCCUGGAUGUGCUUGCAUAGUAAAAAGUUA, the “pre-steady-state target cleavage rate” value [1] is reported as 0.0196 ± 0.0079.
For UCCUGGAUGAGCUUGCAUAGUUUAUAGUUA, the “pre-steady-state target cleavage rate” value [1] was 0.0127 ± 0.0052.
In the case of UCCUGGAUGUCGAAGCAUGUAUUUAGUUA, the “pre-steady-state target cleavage rate” value [2] is reported as under 0.0001.
UCCUGGAUGUCGAACGUUAGUAUUUACAAA was tested, and the “pre-steady-state target cleavage rate” value [2] was under 0.0001.
UCCUGGAUCUGCUUGCAUAGUAUUUAGAAA was tested, and the “pre-steady-state target cleavage rate” value [1] was 0.0794 ± 0.019.
